Experimental data published in PubChem BioAssay (NCATS).
Inconclusive results are not listed. Active and inactive are the calls of the source. Calls follow the shape of the dose curve; as a rule, active = well fitted curve in the direction sought with a large enough effect; inconclusive = small, poorly fitted or top-dose-only effect, or another doubt; inactive = no such curve, though single readings can be large; an effect the other way counts as inactive or inconclusive. *1 amine or outer side, *2 acyl side, *3 side chain or, on linkers, in order; H or OH if unused. Where a SMILES comes first, the peptide text is derived from it. Bridges are numbered along the chain shown (N, C = ends). X6 = O=C(CCC[*:2])[*:1]

Tests used:
NIH3T3 = test: qHTS assay to identify novel small-molecules to repurpose for Merkel cell carcinoma treatment (AID 1296009); details: MCC and control cell lines, CellTiter-Glo viability, 72 h; at 44.8 µM (top of the series) unless noted; also: nearly all actives have a fitted effect of over 60% in size
Outline: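 CellTiter-Glo luminescence after 72 hr compound exposure at 37 degree celsius gave cell viability. Libraries NPC and MIPE were run as 8- and 11-point dose responses; RLUs normalized to DMSO (negative) and no-cell (cytotoxicity) controls.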

C33A = test: Primary qHTS to identify gynecologic anti-cancer compounds using libraries of approved drugs and bioactive compounds (AID 1345084); details: Gynecologic cancer cell panel viability, ATPlite luminescence, 48 h; series mostly up to 57.5 µM; also: % is scaled to controls: 0 for no effect and ±100 for the full control effect; nearly all actives have a fitted effect of over 55% in size
Outline: (§1)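 Five-concentration response, 48 h; readout is ATP-driven luciferase luminescence.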

CAOV3 = test: as above; details: Gynecologic cancer cell panel viability, ATPlite luminescence, 48 h; series mostly up to 57.5 µM
Outline: as §1

CASKI = test: as above; details: Gynecologic cancer cell panel viability, ATPlite luminescence, 48 h; series mostly up to 57.5 µM
Outline: as §1

Es-2 = test: as above; details: Gynecologic cancer cell panel viability, ATPlite luminescence, 48 h; series mostly up to 57.5 µM
Outline: as §1

HeLa = test: as above; details: Gynecologic cancer cell panel viability, ATPlite luminescence, 48 h; series mostly up to 57.5 µM
Outline: as §1

Hek293T = test: as above; details: Gynecologic cancer cell panel viability, ATPlite luminescence, 48 h, control line for the selectivity index; series mostly up to 57.5 µM
Outline: as §1

JEG-3 = test: as above; details: Gynecologic cancer cell panel viability, ATPlite luminescence, 48 h; series mostly up to 57.5 µM
Outline: as §1

OV90 = test: as above; details: Gynecologic cancer cell panel viability, ATPlite luminescence, 48 h; series mostly up to 57.5 µM
Outline: as §1

PA-1 = test: as above; details: Gynecologic cancer cell panel viability, ATPlite luminescence, 48 h; series mostly up to 57.5 µM
Outline: as §1

SKOV3 = test: as above; details: Gynecologic cancer cell panel viability, ATPlite luminescence, 48 h; series mostly up to 57.5 µM
Outline: as §1

Tov-21-G = test: as above; details: Gynecologic cancer cell panel viability, ATPlite luminescence, 48 h; series mostly up to 57.5 µM
Outline: as §1

Tov112D = test: as above; details: Gynecologic cancer cell panel viability, ATPlite luminescence, 48 h; series mostly up to 57.5 µM
Outline: as §1

CC(C)C1=CC2=CCC3[C@](C)(CCC[C@@]3(C)C(=O)O)C2CC1O (some centres not stated)
inactive: outcome (NIH3T3) | Potency (C33A) | Potency (CAOV3) | Potency (CASKI) | Potency (Es-2) | Potency (HeLa) | Potency (Hek293T) | Potency (JEG-3) | Potency (OV90) | Potency (PA-1) | Potency (SKOV3) | Potency (Tov-21-G) | Potency (Tov112D)

CCC(NC(=O)CC(NC(=O)C(CO)NC(=O)C(CC)NC(=O)c1ccc[nH]1)c1ccccc1)C(=O)O (configuration not stated)
inactive: outcome (NIH3T3) inactive [at 17.4 µM] | Potency (C33A) | Potency (CAOV3) | Potency (CASKI) | Potency (Es-2) | Potency (HeLa) | Potency (Hek293T) | Potency (JEG-3) | Potency (OV90) | Potency (PA-1) | Potency (SKOV3) | Potency (Tov-21-G) | Potency (Tov112D)

CCCC(N[C@@H](C)C(=O)N1[C@H](C(=O)O)C[C@@H]2CCCC[C@@H]21)C(=O)OCC (some centres not stated)
inactive: outcome (NIH3T3) | Potency (C33A) | Potency (CAOV3) | Potency (CASKI) | Potency (Es-2) | Potency (HeLa) | Potency (Hek293T) | Potency (JEG-3) | Potency (OV90) | Potency (PA-1) | Potency (SKOV3) | Potency (Tov-21-G) | Potency (Tov112D)

c1ccc(C(OC2CCN(CCCc3nn[nH]n3)CC2)c2ccccc2)cc1
inactive: outcome (NIH3T3) | Potency (C33A) | Potency (CAOV3) | Potency (CASKI) | Potency (Es-2) | Potency (HeLa) | Potency (Hek293T) | Potency (JEG-3) | Potency (OV90) | Potency (PA-1) | Potency (SKOV3) | Potency (Tov-21-G) | Potency (Tov112D)

C[C@]12CC[C@@H]3c4ccc(O[C@@H]5O[C@H](C(=O)O)[C@@H](O)[C@H](O)[C@H]5O)cc4CC[C@H]3[C@@H]1CCC2=O
inactive: outcome (NIH3T3) | Potency (C33A) | Potency (CAOV3) | Potency (CASKI) | Potency (Es-2) | Potency (HeLa) | Potency (Hek293T) | Potency (JEG-3) | Potency (OV90) | Potency (PA-1) | Potency (SKOV3) | Potency (Tov-21-G) | Potency (Tov112D)

COc1ccc2c(c1O)OC[C@H]1c3ccc(O)cc3O[C@@H]21
inactive: outcome (NIH3T3) | Potency (C33A) | Potency (CAOV3) | Potency (CASKI) | Potency (Es-2) | Potency (HeLa) | Potency (Hek293T) | Potency (JEG-3) | Potency (OV90) | Potency (PA-1) | Potency (SKOV3) | Potency (Tov-21-G) | Potency (Tov112D)

CC[C@H](C)[C@@H]1NC(=O)[C@H](Cc2ccc(OC)cc2)NC(=O)CCCSC[C@@H](C(=O)N2CCC[C@H]2C(=O)N[C@@H](CC(C)C)C(=O)NCC(N)=O)NC(=O)[C@H](CC(N)=O)NC(=O)[C@H](CCC(N)=O)NC1=O (Y(Me)IQNCPLG-NH2; linker N-5 via X6)
inactive: outcome (NIH3T3) | Potency (C33A) | Potency (CAOV3) | Potency (CASKI) | Potency (Es-2) | Potency (HeLa) | Potency (Hek293T) | Potency (JEG-3) | Potency (OV90) | Potency (PA-1) | Potency (SKOV3) | Potency (Tov-21-G) | Potency (Tov112D)

O=S(=O)(Nc1ccc(C(O)(C(F)(F)F)C(F)(F)F)cc1)c1cccs1
inactive: outcome (NIH3T3) | Potency (C33A) | Potency (CAOV3) | Potency (CASKI) | Potency (Es-2) | Potency (HeLa) | Potency (Hek293T) | Potency (JEG-3) | Potency (OV90) | Potency (PA-1) | Potency (SKOV3) | Potency (Tov-21-G) | Potency (Tov112D)

O=C(O[C@H]1[C@@H]2C[C@@H]3OC[C@@](O)([C@H]2[C@H](O[C@@H]2O[C@H](CO)[C@@H](O)[C@H](O)[C@H]2O)O3)[C@@H]1O)c1ccccc1
inactive: outcome (NIH3T3) inactive [at 17.4 µM] | Potency (C33A) | Potency (CAOV3) | Potency (CASKI) | Potency (Es-2) | Potency (HeLa) | Potency (Hek293T) | Potency (JEG-3) | Potency (OV90) | Potency (PA-1) | Potency (SKOV3) | Potency (Tov-21-G) | Potency (Tov112D)

O=C(O[C@H]1[C@@H]2C=CO[C@@H](O[C@@H]3O[C@H](CO)[C@@H](O)[C@H](O)[C@H]3O)[C@@H]2[C@@]2(CO)O[C@@H]12)c1ccc(O)cc1
inactive: outcome (NIH3T3) inactive [at 17.4 µM] | Potency (C33A) | Potency (CAOV3) | Potency (CASKI) | Potency (Es-2) | Potency (HeLa) | Potency (Hek293T) | Potency (JEG-3) | Potency (OV90) | Potency (PA-1) | Potency (SKOV3) | Potency (Tov-21-G) | Potency (Tov112D)

C=C1CCC2C(C)(COC3OC(COC(=O)CC(=O)O)C(O)C(O)C3O)CCCC2(C)C1CCC1=CCOC1=O (configuration not stated)
inactive: outcome (NIH3T3) inactive [at 17.4 µM] | Potency (C33A) | Potency (CAOV3) | Potency (CASKI) | Potency (Es-2) | Potency (HeLa) | Potency (Hek293T) | Potency (JEG-3) | Potency (OV90) | Potency (PA-1) | Potency (SKOV3) | Potency (Tov-21-G) | Potency (Tov112D)

NS(=O)(=O)NCCNc1nonc1C(=Nc1ccc(F)c(Br)c1)NO
inactive: outcome (NIH3T3) | Potency (C33A) | Potency (CAOV3) | Potency (CASKI) | Potency (Es-2) | Potency (HeLa) | Potency (Hek293T) | Potency (JEG-3) | Potency (OV90) | Potency (PA-1) | Potency (SKOV3) | Potency (Tov-21-G) | Potency (Tov112D)

CC1CC(=O)C2=C(O1)OC1(C)CCC3C(C)(C)C=CC(=O)C3(C)C1C2 (configuration not stated)
inactive: outcome (NIH3T3) | Potency (C33A) | Potency (CAOV3) | Potency (CASKI) | Potency (Es-2) | Potency (HeLa) | Potency (Hek293T) | Potency (JEG-3) | Potency (OV90) | Potency (PA-1) | Potency (SKOV3) | Potency (Tov-21-G) | Potency (Tov112D)

CC(C)(C)NCc1cc(Nc2ccnc3cc(Cl)ccc23)c2c(c1O)CCCC2
inactive: outcome (NIH3T3) inactive [at 0.588 µM] | activity change, negative = cytotoxicity (C33A) 15.8% [at 0.462 µM] | activity change, negative = cytotoxicity (CAOV3) -2.51% [at 0.462 µM] | activity change, negative = cytotoxicity (CASKI) 10.8% [at 0.462 µM] | activity change, negative = cytotoxicity (Es-2) 6.55% [at 0.462 µM] | activity change, negative = cytotoxicity (HeLa) 9.09% [at 0.462 µM] | activity change, negative = cytotoxicity (Hek293T) -0.834% [at 0.462 µM] | activity change, negative = cytotoxicity (JEG-3) 2.67% [at 0.462 µM] | activity change, negative = cytotoxicity (OV90) 12.6% [at 0.462 µM] | activity change, negative = cytotoxicity (PA-1) 0.938% [at 0.462 µM] | activity change, negative = cytotoxicity (SKOV3) 4.41% [at 0.462 µM] | activity change, negative = cytotoxicity (Tov-21-G) 8.34% [at 0.462 µM] | activity change, negative = cytotoxicity (Tov112D) 20.2% [at 0.462 µM]
